High-throughput results deposited in PubChem BioAssay by several laboratories.
Shown are actives, neighbours in structure and some others; about 2.1% of the full set was active somewhere.
Wee1 degr inh = Wee1 degradation inhibitors, primary screen, cell-based, HeLa, Wee1K328M-luciferase, luminescence; HeLa Luc-Wee1K328M stability; 100% = proteasome inhibitor MG132 effect; Wee1-like protein kinase (Homo sapiens), P30291; actives 1.2% (n = 220,000); reporter increase, % at 5 µM; AID 1321, 2008;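 active = activation above the mean of all tested compounds plus 3 SD, set per screening run, cut at about 8.8% in these data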;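 also: cells exposed to compound for 20 h before luminescence read; 0% = DMSO alone and 100% = MG132 at 30 µM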
Target sequence (P30291 whole entry K328M): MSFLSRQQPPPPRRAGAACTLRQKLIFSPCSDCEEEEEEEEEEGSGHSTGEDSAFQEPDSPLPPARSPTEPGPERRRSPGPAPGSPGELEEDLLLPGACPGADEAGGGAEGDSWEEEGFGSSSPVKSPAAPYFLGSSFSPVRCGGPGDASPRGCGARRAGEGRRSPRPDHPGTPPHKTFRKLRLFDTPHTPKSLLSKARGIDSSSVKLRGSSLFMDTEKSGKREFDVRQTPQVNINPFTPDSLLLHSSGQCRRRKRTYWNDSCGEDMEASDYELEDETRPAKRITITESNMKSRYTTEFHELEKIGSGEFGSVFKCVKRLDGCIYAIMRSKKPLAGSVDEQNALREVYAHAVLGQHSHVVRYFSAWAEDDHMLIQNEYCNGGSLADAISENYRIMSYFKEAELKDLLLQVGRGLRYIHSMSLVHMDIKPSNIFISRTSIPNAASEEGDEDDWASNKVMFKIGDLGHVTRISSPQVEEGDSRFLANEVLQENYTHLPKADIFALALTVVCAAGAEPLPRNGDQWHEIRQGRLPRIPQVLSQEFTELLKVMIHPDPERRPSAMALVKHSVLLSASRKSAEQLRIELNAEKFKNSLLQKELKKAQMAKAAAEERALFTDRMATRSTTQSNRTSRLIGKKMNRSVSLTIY
aSyn 5UTR inh = MLPCN primary screen, SNCA 5' untranslated region. inhibition, % (tested at 7.5 µM). actives 0.82% (n = 300,000). AID 1813, 2009. alpha-synuclein 5'UTR reporter, inhibitor activity; in the data active = inhibition above about 60%;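 also: H4 neuroglioblastoma cells stably carrying SNCA 5'UTR luciferase fusion; 0% = DMSO wells and 100% = positive control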
HIF activator = HIF pathway transcriptional activators, primary screen, cell-based, U2OS HRE-luciferase, luminescence. activation, % at 7.5 µM (by protocol). actives 0.32% (n = 300,000). U2OS HRE-luciferase reporter; normalized: DMSO 0%, desferrioxamine 100%;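 active = mean activation of at least 10% of the iron chelator positive control signal, with at least half of replicates also reaching 10%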
Platelet DG rel = inhibitors of platelet dense granule secretion, primary screen, cell-based, MLPCN, human platelets. human platelet-rich plasma, SFLLRN dense granule ATP release, luminescence. actives 0.22% (n = 300,000). AID 1663, 2009. inhibition, %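 (compounds screened at 7.5 µM in platelet-rich plasma)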;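 active = mean replicate score, as percent of positive control, at or above 50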
KLF5 inh = KLF5 expression inhibitors, primary screen, DLD-1 cells, luminescence. DLD-1 KLF5 promoter-luciferase reporter. inhibition, % at 5 µM. actives 0.23% (n = 290,000). AID 1700, 2009;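 active = inhibition above a per-plate limit of that plate's mean compound inhibition plus 3 SD, cut at about 60% in these data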;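 also: 0% = DMSO wells and 100% = LY294002 at 200 µM; higher means less KLF5 promoter-driven luciferase light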
Wee1 degr conf = Wee1 degradation inhibitors, confirmation, cell-based, HeLa, Wee1K328M-luciferase, luminescence, triplicate. actives 4% (n = 1,100). shares compounds with Wee1 degr inh. activation, % at 5 µM. HeLa Luc-Wee1K328M degradation; vehicle 0%, proteasome-blocked wells 100%; in the data active = activation above about 8.9%
An asterisk follows results filed as active.

What do the screens show for `CCN1CCN(c2ccc(N3CCN(S(=O)(=O)c4cc([N+](=O)[O-])ccc4C)CC3)nn2)CC1`?
aSyn 5UTR inh: -1; HIF activator: 0; Platelet DG rel: -4

How did COCC(=O)N1CCC(Oc2ccc(C(=O)NC(C)c3csc(C)n3)cc2)CC1 (centres undefined) do in these assays?
aSyn 5UTR inh: 7; HIF activator: 0; Platelet DG rel: -12; KLF5 inh: -11

Results for COCCn1cc(C(=O)NCCCN2CCC(C)CC2)c2c3ccccc3n(C)c2c1=O ?
Wee1 degr inh: 14*; aSyn 5UTR inh: -17; HIF activator: 1; Platelet DG rel: -1; KLF5 inh: 6; Wee1 degr conf: 1

What do the screens show for `COCc1ccc(CN2CCCCC2C(=O)Nc2ccc(Oc3ccccc3)nc2)o1` (centres undefined)?
aSyn 5UTR inh: 6; HIF activator: 0; Platelet DG rel: 4; KLF5 inh: 0

How did Cc1cc(NC(=O)c2ccc3c(c2)OCCO3)ccc1NC(=O)c1cc2ccccc2o1 do in these assays?
Wee1 degr inh: -1; aSyn 5UTR inh: -42; HIF activator: 1; Platelet DG rel: -2; KLF5 inh: -26

How did Cn1c(=N)n(CC(=O)O)c2ccccc21 do in these assays?
Wee1 degr inh: -2; aSyn 5UTR inh: -9; HIF activator: 0; Platelet DG rel: -6; KLF5 inh: -33

How did Cc1ccccc1-n1ncc(C(C)NS(=O)(=O)c2ccccc2Cl)c1C (centres undefined) do in these assays?
aSyn 5UTR inh: 10; HIF activator: 0; Platelet DG rel: -9; KLF5 inh: -22

How did O=C(Nc1ccc(S(=O)(=O)Nc2nccs2)cc1)c1cnc(Cl)c(Cl)c1 do in these assays?
Wee1 degr inh: 19*; aSyn 5UTR inh: 5; HIF activator: 0; Platelet DG rel: 7; KLF5 inh: -1; Wee1 degr conf: 0

What do the screens show for `O=c1cc(Nc2ccc3c(c2)OCCO3)[nH]c(=O)n1C1CCCCC1`?
Wee1 degr inh: 11*; aSyn 5UTR inh: 1; HIF activator: 1; Platelet DG rel: 12; KLF5 inh: -12; Wee1 degr conf: 11*

What do the screens show for `Cc1ccc2c(c1)-c1nc3ccccc3cc1C2=NC1CCCCC1`?
Wee1 degr inh: -3; KLF5 inh: -113

How did COc1cccc2cc(C(C)N(CCCN3CCOCC3)C(=S)Nc3cc(C)ccc3C)oc12 (centres undefined) do in these assays?
Wee1 degr inh: 14*; aSyn 5UTR inh: -7; HIF activator: 0; Platelet DG rel: -2; KLF5 inh: 18; Wee1 degr conf: 3

Results for Cc1ccc2nc(-c3cccnc3)c(Nc3ccccc3C)n2c1 ?
Wee1 degr inh: 7; aSyn 5UTR inh: 17; HIF activator: -1; Platelet DG rel: 9; KLF5 inh: -23

What do the screens show for `Cc1nc2nc(-c3ccc(F)cc3)cn2nc1C`?
aSyn 5UTR inh: -9; HIF activator: -1; KLF5 inh: -190

Results for COc1ccc(/C=C2\SC(=S)N(CCC(=O)Nc3ccc(O)cc3)C2=O)cc1 ?
aSyn 5UTR inh: -12; HIF activator: 0; Platelet DG rel: -1; KLF5 inh: -51

Results for Cc1ccc2c(c1)N(C(C)C(=O)NCCc1ccccc1)C(=O)CO2 (centres undefined) ?
Wee1 degr inh: 12*; aSyn 5UTR inh: -35; HIF activator: 0; Platelet DG rel: -4; KLF5 inh: -38; Wee1 degr conf: 0

How did O=[N+]([O-])c1ccccc1/C=N/n1c(C(F)(F)F)n[nH]c1=S do in these assays?
Wee1 degr inh: 12*; aSyn 5UTR inh: -24; HIF activator: 4; Platelet DG rel: 17; KLF5 inh: -27; Wee1 degr conf: 1

What do the screens show for `COc1cc(C)c(N)cc1C(C)C`?
Wee1 degr inh: 19*; aSyn 5UTR inh: 22; HIF activator: 0; Platelet DG rel: 2; KLF5 inh: 7; Wee1 degr conf: -1

Results for Cc1cc(N2CCN(C(c3ccccc3)c3ccc(Cl)cc3)CC2)n2ncnc2n1 (centres undefined) ?
Wee1 degr inh: 12*; aSyn 5UTR inh: -3; HIF activator: 0; Platelet DG rel: 6; KLF5 inh: -2; Wee1 degr conf: -1

How did O=C(NCc1ccon1)C1CCC(=O)N(CCc2ccc(Cl)cc2)C1 (centres undefined) do in these assays?
aSyn 5UTR inh: -1; HIF activator: 0; Platelet DG rel: -1; KLF5 inh: -20

What do the screens show for `O=C(c1ccc(S(=O)(=O)NCC2CCCO2)cc1)N1CCN(c2ccccc2F)CC1` (centres undefined)?
Wee1 degr inh: 26*; aSyn 5UTR inh: -7; HIF activator: 0; Platelet DG rel: -2; KLF5 inh: -17; Wee1 degr conf: 1

How did CCN1CCN(C(=O)c2ccc3c(c2)S(=O)(=O)c2ccccc2C3=O)CC1 do in these assays?
Wee1 degr inh: 1; aSyn 5UTR inh: 13; HIF activator: 0; Platelet DG rel: 1; KLF5 inh: -11

Results for O=C(CSc1nnc(-c2ccncc2)o1)NC1CCCCC1 ?
Wee1 degr inh: 6; aSyn 5UTR inh: -9; HIF activator: 0; Platelet DG rel: 0; KLF5 inh: 17

What do the screens show for `O=C(Nc1ccc(F)cc1F)c1csc(-c2cccs2)n1`?
Wee1 degr inh: 11*; aSyn 5UTR inh: -270; HIF activator: 3; Platelet DG rel: -2; KLF5 inh: -22; Wee1 degr conf: 3

Results for COc1ccc(NC(=O)C2CCCN2C(=O)OC(C)(C)C)cc1 (centres undefined) ?
Wee1 degr inh: 0; aSyn 5UTR inh: 1; HIF activator: 0; Platelet DG rel: 4; KLF5 inh: -47

Results for CC(C)(C)c1ccc(C(=O)N/C(N)=N/c2nc3ccccc3o2)cc1 ?
Wee1 degr inh: 4; aSyn 5UTR inh: -24; HIF activator: 0; Platelet DG rel: 6; KLF5 inh: 8

Results for O=C(Nc1cccc(Cl)c1)Nc1ccc(Br)cc1F ?
Wee1 degr inh: 13*; aSyn 5UTR inh: -115; HIF activator: 2; Platelet DG rel: -3; KLF5 inh: -18; Wee1 degr conf: -1

How did CCS(=O)(=O)N1Cc2ccccc2CC1C(=O)Nc1ccc(F)cc1 (centres undefined) do in these assays?
Wee1 degr inh: 15*; aSyn 5UTR inh: -46; HIF activator: 2; Platelet DG rel: -2; KLF5 inh: -21; Wee1 degr conf: 0

What do the screens show for `COc1ccc2c(c1)C(C)=CC(C)(C)N2S(=O)(=O)c1ccc(Br)cc1`?
Wee1 degr inh: 0; aSyn 5UTR inh: -86; HIF activator: 0; Platelet DG rel: -9; KLF5 inh: 22
